Results filed as inconclusive are left out. The source made the active and inactive calls. Calls come from the whole dose curve; as a rule, active = well fitted inhibition curve with a large enough effect; inconclusive = small, poorly fitted or top-dose-only effect; inactive = flat fitted curve, though single readings scatter.
Test system: CP265
Assay: qHTS profiling for inhibitors of Plasmodium falciparum proliferation (AID 504749); note: nearly all actives have a fitted effect of over 60% in size;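 for activity, negative = inhibition: 0% = DMSO vehicle and full inhibition = artemisinin control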
Conditions: P. falciparum in erythrocytes, SYBR Green DNA, 72 h; series mostly up to 28.7 µM; activity, negative = inhibition: at the top concentration
How it was run: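 Fluorescence of SYBR Green-bound parasite DNA, read at 485/535 nm, served as the growth measure. Infected erythrocytes were cultured with compound 72 h; artemisinin (0.29 uM) and DMSO wells defined the normalization range.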
Potency is the fitted concentration of half-maximal effect.

Structure (SMILES)	activity, negative = inhibition	Potency
CC(=O)O[C@H]1CC[C@H]2[C@@H]3CCC4=CC(=O)CCC4=C3C=C[C@]12C	-28.9% (inactive)	
CC[N+](C)(CC)CCOC(=O)C(O)(c1ccccc1)c1ccccc1	4.6% (inactive)	
O=C1C2CC=CCC2C(=O)N1SC(Cl)(Cl)Cl (centres undefined)	-13.2% (inactive)	
[O]=[Cd]	2.94% (inactive)	
[O]=[Cr](=[O])([OH])[O][Cr](=[O])(=[O])[OH]		inactive
ClC=C(Cl)Cl	7.67% (inactive)	
CCC(C)(S(=O)(=O)CC)S(=O)(=O)CC	-5.07% (inactive)	
C[CH2][Hg][S]c1ccccc1C(=O)O		1.41 µM (active)
C[C@]12CCC(=O)C[C@@H]1CC[C@@H]1[C@@H]2CC[C@]2(C)[C@@H](O)CC[C@@H]12	2.02% (inactive)	
CNC(C)C(O)c1ccc(O)cc1 (centres undefined)	5.11% (inactive)	
ClCC1CO1 (centres undefined)	1.62% (inactive)	
CCNC(C)Cc1cccc(C(F)(F)F)c1 (centres undefined)	-0.219% (inactive)	
CN1C2CCC1CC(OC(c1ccccc1)c1ccc(Cl)cc1)C2 (centres undefined)		8.91 µM (active)
COC([CH2][Hg])CNC(=O)c1ccccc1OCC(=O)O (centres undefined)	0.14% (inactive)	
CCON=O	3.31% (inactive)	
Clc1ccccc1Cl	5.34% (inactive)	
CCC(N)Cc1c[nH]c2ccccc12 (centres undefined)	-14.2% (inactive)	
O[C@H]1[C@H]2[C@H](O)CCCN2C[C@H]1O	-0.346% (inactive)	
C[N+]1(C)C2CCC1CC(OC(=O)c1c[nH]c3ccccc13)C2 (centres undefined)	5.21% (inactive)	
Clc1ccc(Cl)cc1	-3.09% (inactive)	

Structure (SMILES)	activity, negative = inhibition	Potency
CC(C)(O)C1C2OC(=O)C1C1(O)CC3OC34C(=O)OC2C14C (centres undefined)	-0.754% (inactive)	
O=[N+]([O-])C(Br)(CO)CO	-7.47% (inactive)	
CC(C)Nc1ccc(Nc2ccccc2)cc1		11.2 µM (active)
FC(F)OC(F)(F)C(F)Cl (centres undefined)	-0.446% (inactive)	
CC(=O)OO	-2.13% (inactive)	
CN1c2ccccc2C(NCCCCCCC(=O)O)c2ccc(Cl)cc2S1(=O)=O (centres undefined)	-5.04% (inactive)	
CCCC(C)C1(CC)C(=O)NC(=O)NC1=O (centres undefined)	8.22% (inactive)	
C=CCN1CCC23c4c5ccc(O)c4O[C@H]2C(=O)CC[C@@]3(O)C1C5 (some centres undefined)	-1.33% (inactive)	
ClC(Cl)(Cl)Cl	1.1% (inactive)	
Oc1cc(Cl)c(Cl)cc1Cl	-12.5% (inactive)	
O=CC=O	1.98% (inactive)	
CCCC(C)(COC(N)=O)COC(=O)NC1CC1 (centres undefined)	7.46% (inactive)	
N#CN	3.2% (inactive)	
O=C(CS(=O)C(c1ccccc1)c1ccccc1)NO (centres undefined)	0.861% (inactive)	
ClC1C(Cl)C(Cl)C(Cl)C(Cl)C1Cl (centres undefined)	-1.38% (inactive)	
O=Cc1ccco1	4.13% (inactive)	
O=S(=O)(O)c1cc(O)ccc1O	4.75% [at 12.8 µM] (inactive)	
CCCCNCC(O)c1ccc(O)cc1 (centres undefined)	4.18% (inactive)	
O=C1CCCCC1CN1CCCCC1 (centres undefined)	8.23% (inactive)	

Source: PubChem BioAssay (NCATS)
